Residue numbers refer to the chain shown, from its start.
Key:
Assay in all cases: PBM; 200 nM protein, PBS
Settings in all cases: dsDNA, one strand shown
VENTX [1] = molecular target: T1, VENTX (Homo sapiens, UniProt O95231 78-163, R121Q)
T1 sequence: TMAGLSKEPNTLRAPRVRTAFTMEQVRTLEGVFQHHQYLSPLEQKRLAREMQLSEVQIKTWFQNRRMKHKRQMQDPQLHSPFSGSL

VENTX [2] = molecular target: T2, VENTX (Homo sapiens, UniProt O95231 78-163)
T2 sequence: T1 sequence with Q44R

VENTX [3] = molecular target: T3, VENTX (Homo sapiens, UniProt O95231 78-163, Y115F)
T3 sequence: T1 sequence with Y38F, Q44R

VAX1 [4] = molecular target: VAX1 (Homo sapiens, UniProt Q5SQQ9 86-172)
VAX1 [5] = molecular target: VAX1 (Homo sapiens, UniProt Q5SQQ9 86-172, T142I)
VAX1 [6] = molecular target: VAX1 (Homo sapiens, UniProt Q5SQQ9 86-172, K157R)
PRRX1 [7] = molecular target: PRRX1 (Homo sapiens, UniProt P54821 80-166, F113S)
PRRX1 [8] = molecular target: PRRX1 (Homo sapiens, UniProt P54821 80-166)
HOXB9 [9] = molecular target: HOXB9 (Homo sapiens, UniProt P17482 171-250, T197M)
HOXC9 [10] = molecular target: HOXC9 (Homo sapiens, UniProt P31274 178-260, K195R)
HOXC10 [11] = molecular target: HOXC10 (Homo sapiens, UniProt Q9NYD6 254-340)
ALX4 = ALX4 (Homo sapiens, UniProt Q9H161 200-286, Q225E)
HOXB9 [12] = molecular target: HOXB9 (Homo sapiens, UniProt P17482 171-250)
HOXC9 [13] = molecular target: HOXC9 (Homo sapiens, UniProt P31274 178-260)
HOXD13 [14] = molecular target: HOXD13 (Homo sapiens, UniProt P35453 263-343, T313R)
HOXC9 [15] = molecular target: HOXC9 (Homo sapiens, UniProt P31274 178-260, R193K)
HOXD13 [16] = molecular target: HOXD13 (Homo sapiens, UniProt P35453 263-343)
HOXC10 [17] = molecular target: HOXC10 (Homo sapiens, UniProt Q9NYD6 254-340, K271E)
HOXD13 [18] = molecular target: HOXD13 (Homo sapiens, UniProt P35453 263-343, T313A)
HOXB9 [19] = molecular target: HOXB9 (Homo sapiens, UniProt P17482 171-250, R186Q)
HOXC9 [20] = molecular target: HOXC9 (Homo sapiens, UniProt P31274 178-260, R222W)
NKX2-6 = molecular target: T4, NKX2-6 (Homo sapiens, UniProt A6NCS4 118-204)
T4 sequence: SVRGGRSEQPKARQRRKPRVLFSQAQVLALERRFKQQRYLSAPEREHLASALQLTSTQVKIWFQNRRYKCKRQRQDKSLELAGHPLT

HOXB6 [21] = molecular target: HOXB6 (Homo sapiens, UniProt P17509 132-218, K202E)
HOXA7 [22] = molecular target: HOXA7 (Homo sapiens, UniProt P31268 116-202)
PAX4 [23] = molecular target: T5, PAX4 (Homo sapiens, UniProt O43316 9-242, R200K)
T5 sequence: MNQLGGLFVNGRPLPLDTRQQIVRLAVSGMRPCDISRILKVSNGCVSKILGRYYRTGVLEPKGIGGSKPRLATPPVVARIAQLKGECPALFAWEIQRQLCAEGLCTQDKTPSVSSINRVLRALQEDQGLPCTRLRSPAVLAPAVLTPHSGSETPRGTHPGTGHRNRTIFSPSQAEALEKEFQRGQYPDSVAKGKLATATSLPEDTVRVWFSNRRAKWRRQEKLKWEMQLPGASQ

PAX4 [24] = molecular target: T6, PAX4 (Homo sapiens, UniProt O43316 9-242)
T6 sequence: T5 sequence with K192R

PAX4 [25] = molecular target: T7, PAX4 (Homo sapiens, UniProt O43316 9-242, R200Q)
T7 sequence: T5 sequence with K192Q

PAX4 [26] = molecular target: T8, PAX4 (Homo sapiens, UniProt O43316 9-242, F177V)
T8 sequence: T5 sequence with F169V, K192R

PAX4 [27] = molecular target: T9, PAX4 (Homo sapiens, UniProt O43316 9-242, F177Y)
T9 sequence: T5 sequence with F169Y, K192R

HESX1 = HESX1 (Homo sapiens, UniProt Q9UBX0 95-180, F115L)
PAX4 [28] = molecular target: T10, PAX4 (Homo sapiens, UniProt O43316 9-242, R227W)
T10 sequence: T5 sequence with K192R, R219W

HOXA7 [29] = molecular target: HOXA7 (Homo sapiens, UniProt P31268 116-202, W177C)
HOXA4 [30] = molecular target: HOXA4 (Homo sapiens, UniProt Q00056 201-287, W262F)
HOXB6 [31] = molecular target: HOXB6 (Homo sapiens, UniProt P17509 132-218)
CRX = CRX (Homo sapiens, UniProt O43186 26-111, R41L)
HOXA4 [32] = molecular target: HOXA4 (Homo sapiens, UniProt Q00056 201-287)
ALX3 [33] = molecular target: ALX3 (Homo sapiens, UniProt O95076 139-225, N203Q)
ALX3 [34] = molecular target: ALX3 (Homo sapiens, UniProt O95076 139-225)
ALX3 [35] = molecular target: ALX3 (Homo sapiens, UniProt O95076 139-225, N203S)
ALX3 (Homo sapiens, UniProt O95076 139-225, N203S), sequence (O95076 139-225 N203S): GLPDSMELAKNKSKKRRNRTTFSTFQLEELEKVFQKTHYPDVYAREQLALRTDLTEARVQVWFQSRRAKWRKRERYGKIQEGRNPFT

HOXB9 (Homo sapiens, UniProt P17482 171-250, T197M), sequence (P17482 171-250 T197M): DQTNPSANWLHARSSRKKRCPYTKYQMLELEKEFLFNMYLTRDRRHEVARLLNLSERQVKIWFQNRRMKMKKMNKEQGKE
HOXC10 (Homo sapiens, UniProt Q9NYD6 254-340, K271E), sequence (Q9NYD6 254-340 K271E): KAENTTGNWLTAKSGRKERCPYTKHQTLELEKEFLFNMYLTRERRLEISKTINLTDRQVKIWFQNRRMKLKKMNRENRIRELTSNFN
HOXC9 (Homo sapiens, UniProt P31274 178-260, K195R), sequence (P31274 178-260 K195R): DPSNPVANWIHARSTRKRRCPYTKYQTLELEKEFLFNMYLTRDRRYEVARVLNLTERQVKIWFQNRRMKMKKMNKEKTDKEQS
HOXC9 (Homo sapiens, UniProt P31274 178-260, R222W), sequence (P31274 178-260 R222W): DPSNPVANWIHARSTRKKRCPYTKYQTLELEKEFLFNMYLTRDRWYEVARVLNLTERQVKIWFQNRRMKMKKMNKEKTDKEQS
HOXC9 (Homo sapiens, UniProt P31274 178-260), sequence (P31274 178-260): as the sequence (P31274 178-260 R222W) above, with W45R counted along it
HOXB6 (Homo sapiens, UniProt P17509 132-218, K202E), sequence (P17509 132-218 K202E): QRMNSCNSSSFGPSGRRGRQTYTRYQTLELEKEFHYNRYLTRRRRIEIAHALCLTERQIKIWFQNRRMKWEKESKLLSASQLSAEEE
HOXD13 (Homo sapiens, UniProt P35453 263-343, T313R), sequence (P35453 263-343 T313R): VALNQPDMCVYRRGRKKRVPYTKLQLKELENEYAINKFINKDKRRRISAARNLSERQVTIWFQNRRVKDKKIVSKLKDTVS
HOXD13 (Homo sapiens, UniProt P35453 263-343, T313A), sequence (P35453 263-343 T313A): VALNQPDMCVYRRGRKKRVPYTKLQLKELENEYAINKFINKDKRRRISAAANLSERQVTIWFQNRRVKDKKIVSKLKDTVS
HOXD13 (Homo sapiens, UniProt P35453 263-343), sequence (P35453 263-343): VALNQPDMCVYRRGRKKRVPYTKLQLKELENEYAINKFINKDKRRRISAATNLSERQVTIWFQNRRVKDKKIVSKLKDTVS
HOXC10 (Homo sapiens, UniProt Q9NYD6 254-340), sequence (Q9NYD6 254-340): as the sequence (Q9NYD6 254-340 K271E) above, with E18K counted along it
HOXA7 (Homo sapiens, UniProt P31268 116-202, W177C), sequence (P31268 116-202 W177C): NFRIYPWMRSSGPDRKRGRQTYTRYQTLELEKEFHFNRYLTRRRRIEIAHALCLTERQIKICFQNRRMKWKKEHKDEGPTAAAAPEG
HOXA7 (Homo sapiens, UniProt P31268 116-202), sequence (P31268 116-202): as the sequence (P31268 116-202 W177C) above, with C62W counted along it
VAX1 (Homo sapiens, UniProt Q5SQQ9 86-172), sequence (Q5SQQ9 86-172): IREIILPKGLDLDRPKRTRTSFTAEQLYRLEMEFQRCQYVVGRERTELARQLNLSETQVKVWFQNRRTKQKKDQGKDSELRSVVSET
PRRX1 (Homo sapiens, UniProt P54821 80-166), sequence (P54821 80-166): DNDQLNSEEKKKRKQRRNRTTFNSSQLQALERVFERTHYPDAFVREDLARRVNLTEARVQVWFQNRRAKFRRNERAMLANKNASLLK
HOXB9 (Homo sapiens, UniProt P17482 171-250), sequence (P17482 171-250): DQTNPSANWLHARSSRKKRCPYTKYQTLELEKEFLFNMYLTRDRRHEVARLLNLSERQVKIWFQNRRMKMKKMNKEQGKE
VAX1 (Homo sapiens, UniProt Q5SQQ9 86-172, K157R), sequence (Q5SQQ9 86-172 K157R): as the sequence (Q5SQQ9 86-172) above, with K72R counted along it
HOXC9 (Homo sapiens, UniProt P31274 178-260, R193K), sequence (P31274 178-260 R193K): as the sequence (P31274 178-260 R222W) above, with R16K, W45R counted along it
PRRX1 (Homo sapiens, UniProt P54821 80-166, F113S), sequence (P54821 80-166 F113S): as the sequence (P54821 80-166) above, with F34S counted along it
HOXB9 (Homo sapiens, UniProt P17482 171-250, R186Q), sequence (P17482 171-250 R186Q): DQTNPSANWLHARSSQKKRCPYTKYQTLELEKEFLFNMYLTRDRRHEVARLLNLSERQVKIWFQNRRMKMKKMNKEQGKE
VAX1 (Homo sapiens, UniProt Q5SQQ9 86-172, T142I), sequence (Q5SQQ9 86-172 T142I): as the sequence (Q5SQQ9 86-172) above, with T57I counted along it
ALX3 (Homo sapiens, UniProt O95076 139-225), sequence (O95076 139-225): as the sequence (O95076 139-225 N203S) above, with S65N counted along it
HOXA4 (Homo sapiens, UniProt Q00056 201-287), sequence (Q00056 201-287): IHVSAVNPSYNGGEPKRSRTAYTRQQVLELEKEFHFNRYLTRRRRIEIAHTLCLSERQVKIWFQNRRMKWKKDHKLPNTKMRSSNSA
ALX4, sequence (Q9H161 200-286 Q225E): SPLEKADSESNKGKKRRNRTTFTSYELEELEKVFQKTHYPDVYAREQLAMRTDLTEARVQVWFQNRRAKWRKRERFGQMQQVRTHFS
HOXA4 (Homo sapiens, UniProt Q00056 201-287, W262F), sequence (Q00056 201-287 W262F): as the sequence (Q00056 201-287) above, with W62F counted along it
HOXB6 (Homo sapiens, UniProt P17509 132-218), sequence (P17509 132-218): as the sequence (P17509 132-218 K202E) above, with E71K counted along it
ALX3 (Homo sapiens, UniProt O95076 139-225, N203Q), sequence (O95076 139-225 N203Q): as the sequence (O95076 139-225 N203S) above, with S65Q counted along it
HESX1, sequence (Q9UBX0 95-180 F115L): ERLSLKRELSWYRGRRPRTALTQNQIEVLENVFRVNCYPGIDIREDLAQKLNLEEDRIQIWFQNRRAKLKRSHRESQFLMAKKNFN
CRX, sequence (O43186 26-111 R41L): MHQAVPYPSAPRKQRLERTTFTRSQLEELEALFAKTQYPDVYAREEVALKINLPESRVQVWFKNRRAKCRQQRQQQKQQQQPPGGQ

## CCCATTAG
VENTX [1]
  binding signal: 12.1 upbm affinity estimate (log intensity, higher = more binding, comparable within an allelic series)
VENTX [2]
  binding signal: 13 upbm affinity estimate (log intensity, higher = more binding, comparable within an allelic series)
VENTX [3]
  binding signal: 11.9 upbm affinity estimate (log intensity, higher = more binding, comparable within an allelic series)
VAX1 [4]
  binding signal: 12.6 upbm affinity estimate (log intensity, higher = more binding, comparable within an allelic series)
VAX1 [5]
  binding signal: 12 upbm affinity estimate (log intensity, higher = more binding, comparable within an allelic series)
VAX1 [6]
  binding signal: 12.3 upbm affinity estimate (log intensity, higher = more binding, comparable within an allelic series)

## CCGATTAC
VENTX [1]
  binding signal: 10.3 upbm affinity estimate (log intensity, higher = more binding, comparable within an allelic series)
PRRX1 [7]
  binding signal: 9.76 upbm affinity estimate (log intensity, higher = more binding, comparable within an allelic series)
VENTX [3]
  binding signal: 10.4 upbm affinity estimate (log intensity, higher = more binding, comparable within an allelic series)
PRRX1 [8]
  binding signal: 11.8 upbm affinity estimate (log intensity, higher = more binding, comparable within an allelic series)

## TAATAAAA
HOXB9 [9]
  binding signal: 10.1 upbm affinity estimate (log intensity, higher = more binding, comparable within an allelic series)
HOXC9 [10]
  binding signal: 13.2 upbm affinity estimate (log intensity, higher = more binding, comparable within an allelic series)
HOXC10 [11]
  binding signal: 13 upbm affinity estimate (log intensity, higher = more binding, comparable within an allelic series)
ALX4
  binding signal: 11.8 upbm affinity estimate (log intensity, higher = more binding, comparable within an allelic series)
HOXB9 [12]
  binding signal: 12.6 upbm affinity estimate (log intensity, higher = more binding, comparable within an allelic series)
HOXC9 [13]
  binding signal: 13.2 upbm affinity estimate (log intensity, higher = more binding, comparable within an allelic series)
HOXD13 [14]
  binding signal: 11.1 upbm affinity estimate (log intensity, higher = more binding, comparable within an allelic series)
HOXC9 [15]
  binding signal: 13.1 upbm affinity estimate (log intensity, higher = more binding, comparable within an allelic series)
HOXD13 [16]
  binding signal: 12.1 upbm affinity estimate (log intensity, higher = more binding, comparable within an allelic series)
HOXC10 [17]
  binding signal: 12.5 upbm affinity estimate (log intensity, higher = more binding, comparable within an allelic series)
HOXD13 [18]
  binding signal: 12.1 upbm affinity estimate (log intensity, higher = more binding, comparable within an allelic series)
HOXB9 [19]
  binding signal: 12.2 upbm affinity estimate (log intensity, higher = more binding, comparable within an allelic series)
HOXC9 [20]
  binding signal: 11.7 upbm affinity estimate (log intensity, higher = more binding, comparable within an allelic series)

## ACGATTAT
VENTX [1]
  binding signal: 10.5 upbm affinity estimate (log intensity, higher = more binding, comparable within an allelic series)
NKX2-6
  binding signal: 10.7 upbm affinity estimate (log intensity, higher = more binding, comparable within an allelic series)

## ATTTATTA
HOXB9 [9]
  binding signal: 10.1 upbm affinity estimate (log intensity, higher = more binding, comparable within an allelic series)
HOXC9 [10]
  binding signal: 12.7 upbm affinity estimate (log intensity, higher = more binding, comparable within an allelic series)
HOXC10 [11]
  binding signal: 12.5 upbm affinity estimate (log intensity, higher = more binding, comparable within an allelic series)
HOXB6 [21]
  binding signal: 10 upbm affinity estimate (log intensity, higher = more binding, comparable within an allelic series)
HOXB9 [12]
  binding signal: 12 upbm affinity estimate (log intensity, higher = more binding, comparable within an allelic series)
HOXC9 [13]
  binding signal: 12.8 upbm affinity estimate (log intensity, higher = more binding, comparable within an allelic series)
HOXD13 [14]
  binding signal: 10.9 upbm affinity estimate (log intensity, higher = more binding, comparable within an allelic series)
HOXC9 [15]
  binding signal: 12.7 upbm affinity estimate (log intensity, higher = more binding, comparable within an allelic series)
HOXD13 [16]
  binding signal: 12 upbm affinity estimate (log intensity, higher = more binding, comparable within an allelic series)
HOXC10 [17]
  binding signal: 12 upbm affinity estimate (log intensity, higher = more binding, comparable within an allelic series)
HOXD13 [18]
  binding signal: 11.8 upbm affinity estimate (log intensity, higher = more binding, comparable within an allelic series)
HOXB9 [19]
  binding signal: 11.7 upbm affinity estimate (log intensity, higher = more binding, comparable within an allelic series)
HOXC9 [20]
  binding signal: 11.3 upbm affinity estimate (log intensity, higher = more binding, comparable within an allelic series)

## ATTATAAT
HOXB9 [9]
  binding signal: 10.2 upbm affinity estimate (log intensity, higher = more binding, comparable within an allelic series)
HOXC9 [10]
  binding signal: 12.5 upbm affinity estimate (log intensity, higher = more binding, comparable within an allelic series)
HOXA7 [22]
  binding signal: 11.3 upbm affinity estimate (log intensity, higher = more binding, comparable within an allelic series)
PAX4 [23]
  binding signal: 11.8 upbm affinity estimate (log intensity, higher = more binding, comparable within an allelic series)
PRRX1 [7]
  binding signal: 11.3 upbm affinity estimate (log intensity, higher = more binding, comparable within an allelic series)
PAX4 [24]
  binding signal: 12.2 upbm affinity estimate (log intensity, higher = more binding, comparable within an allelic series)
HOXB6 [21]
  binding signal: 10.1 upbm affinity estimate (log intensity, higher = more binding, comparable within an allelic series)
PAX4 [25]
  binding signal: 12 upbm affinity estimate (log intensity, higher = more binding, comparable within an allelic series)
PAX4 [26]
  binding signal: 10.8 upbm affinity estimate (log intensity, higher = more binding, comparable within an allelic series)
HOXC10 [17]
  binding signal: 11.8 upbm affinity estimate (log intensity, higher = more binding, comparable within an allelic series)
PAX4 [27]
  binding signal: 11.1 upbm affinity estimate (log intensity, higher = more binding, comparable within an allelic series)
HOXC9 [20]
  binding signal: 11.1 upbm affinity estimate (log intensity, higher = more binding, comparable within an allelic series)
HESX1
  binding signal: 7.83 upbm affinity estimate (log intensity, higher = more binding, comparable within an allelic series)
PAX4 [28]
  binding signal: 11 upbm affinity estimate (log intensity, higher = more binding, comparable within an allelic series)
HOXA7 [29]
  binding signal: 8.94 upbm affinity estimate (log intensity, higher = more binding, comparable within an allelic series)
HOXA4 [30]
  binding signal: 11.4 upbm affinity estimate (log intensity, higher = more binding, comparable within an allelic series)
PRRX1 [8]
  binding signal: 13.3 upbm affinity estimate (log intensity, higher = more binding, comparable within an allelic series)
HOXB6 [31]
  binding signal: 11.8 upbm affinity estimate (log intensity, higher = more binding, comparable within an allelic series)

## CTAATCGC
VENTX [1]
  binding signal: 11.2 upbm affinity estimate (log intensity, higher = more binding, comparable within an allelic series)
VENTX [2]
  binding signal: 12.3 upbm affinity estimate (log intensity, higher = more binding, comparable within an allelic series)
VENTX [3]
  binding signal: 11.3 upbm affinity estimate (log intensity, higher = more binding, comparable within an allelic series)
CRX
  binding signal: 11.6 upbm affinity estimate (log intensity, higher = more binding, comparable within an allelic series)

## CCCGATTA
VENTX [1]
  binding signal: 10.4 upbm affinity estimate (log intensity, higher = more binding, comparable within an allelic series)
VENTX [3]
  binding signal: 10.6 upbm affinity estimate (log intensity, higher = more binding, comparable within an allelic series)

## AGTTATCC
VENTX [1]
  binding signal: 9.65 upbm affinity estimate (log intensity, higher = more binding, comparable within an allelic series)
VENTX [2]
  binding signal: 10.1 upbm affinity estimate (log intensity, higher = more binding, comparable within an allelic series)
HOXA4 [32]
  binding signal: 11.1 upbm affinity estimate (log intensity, higher = more binding, comparable within an allelic series)

## CGATTACG
VENTX [1]
  binding signal: 10.5 upbm affinity estimate (log intensity, higher = more binding, comparable within an allelic series)
HOXA7 [22]
  binding signal: 9.64 upbm affinity estimate (log intensity, higher = more binding, comparable within an allelic series)
HOXA7 [29]
  binding signal: 8.74 upbm affinity estimate (log intensity, higher = more binding, comparable within an allelic series)

## CACATTAG
VENTX [1]
  binding signal: 11 upbm affinity estimate (log intensity, higher = more binding, comparable within an allelic series)
ALX3 [33]
  binding signal: 8.26 upbm affinity estimate (log intensity, higher = more binding, comparable within an allelic series)
ALX3 [34]
  binding signal: 10.6 upbm affinity estimate (log intensity, higher = more binding, comparable within an allelic series)
VAX1 [4]
  binding signal: 11.3 upbm affinity estimate (log intensity, higher = more binding, comparable within an allelic series)
VAX1 [5]
  binding signal: 10.8 upbm affinity estimate (log intensity, higher = more binding, comparable within an allelic series)
ALX3 [35]
  binding signal: 8.21 upbm affinity estimate (log intensity, higher = more binding, comparable within an allelic series)
VAX1 [6]
  binding signal: 11 upbm affinity estimate (log intensity, higher = more binding, comparable within an allelic series)

Reference: paper PMC11006913
